# gsp antag = antagonizes gsp, the McCune-Albright syndrome mutation | gsp-mutant cells, cAMP HTRF, 30 min | Potency, µM (highest dose often 76.9 µM), actives largely listed as inhibitors | 340,000 tested, 0.4% active | AID 624288; calls by dose curve; cell line not stated here;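 note: intracellular cAMP measured with PDE inhibitor Ro 20-1724 present during compound exposure; nearly all actives have a fitted effect of over 65% in size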
#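 Cells in G418 medium, seeded 16-24 h, 37C; buffer exchange to DPBS + 1 mM CaCl2, 0.5 mM MgCl2, 0.05% BSA; cpds in DMSO + […] (300 uM stock), 30 min 37C; HTRF cAMP detection.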
# FUS suppressor = suppressors of FUS proteinopathy in yeast; 390,000 tested, 0.24% active; Potency, µM (series often up to 76.6 µM), most hits filed as activators; S. cerevisiae FUS-expressing, growth rescue, OD600, 24 h; note: nearly all actives have a fitted effect of over 55% in size
#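 Toxicity suppression screen in FUS-yeast. Cells induced with 2% galactose, starting OD 0.005, treated 24hr at 30C with compounds at multiple final concentrations; growth by OD600.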
# Mito fusion yeast = inhibitors of mitochondrial division or activators of mitochondrial fusion; S. cerevisiae fusion-defective mutant growth rescue, CellTiterGlo 48 h; Potency, µM (doses to about 46.1 µM), hits mostly activators; 320,000 tested, 0.23% active; AID 485298; note: nearly all actives have a fitted effect of over 45% in size
#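 Temperature-sensitive fusion-defective S. cerevisiae (e.g. fzo1-1, mgm1-5) were grown with compound in YPEG medium (3% ethanol, 3% glycerol) for 48 hours at 37C. Growth rescue was measured as viability by CellTiterGlo luminescence after 10 minutes at ambient.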
# gsp agonist = activates gsp, the McCune-Albright syndrome mutation; gsp mutant cells, cAMP HTRF, 30 min; Potency, µM (top dose mostly 76.9 µM), most hits filed as activators; 340,000 tested, 0.13% active; AID 624287; active = well fitted activation curve with a large enough effect; inconclusive = small, poorly fitted or top-dose-only effect, or another doubt; inactive = no such curve, though single readings can be large or run the other way; cell line not stated here;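 note: phosphodiesterase inhibitor Ro 20-1724 added with compounds to block cAMP breakdown; nearly all actives have a fitted effect of over 60% in size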
#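 Cells in DMEM/10% FBS with G418 were pretreated with compounds in DMSO plus […] (300 uM stock) for 30 min at 37C. cAMP was measured by HTRF (cAMP-d2 plus anti-cAMP antibody-K) after 30 min at room temperature.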
# ALOX12 inh = inhibitors of human 12S-lipoxygenase ALOX12 | P18054 | purified 12hLO, xylenol orange hydroperoxide absorbance | Potency, µM (series often up to 108 µM), most hits filed as inhibitors | 580,000 tested, 1.1% active
#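 Purified human 12hLO at 150 nM in 25 mM Hepes, 0.01% Triton X-100, pH 7.0, preincubated 15 min at room temperature with compound. Reaction started with 40 uM arachidonic acid, 30 min at room temperature. Hydroperoxide measured by Fe-xylenol orange, 573/405 nm absorbance ratio.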
# Hits are given with their value; i = inactive; ? = inconclusive; nt = not tested or not shown; [ ] = remark or other dose. Compounds with a hit are over-represented: about 1.6% of the library has one in this group of screens. Unless noted, calls come from the whole dose curve; as a rule, active = well fitted curve in the direction sought with a large enough effect; inconclusive = small, poorly fitted or top-dose-only effect, or another doubt; inactive = no such curve, though single readings can be large; an effect the other way counts as inactive or inconclusive.
SMILES,gsp antag,FUS suppressor,Mito fusion yeast,gsp agonist,ALOX12 inh
O=S(=O)(Nc1nc2ccccc2nc1NC1CCCCC1)c1ccc(F)cc1,nt,nt,nt,nt,0.63µM
COC(=O)c1cc(-c2ccc(C)cc2)nc2ccc(Cl)cc12,nt,nt,nt,nt,i
CCn1cc(C(=O)NC(=S)Nc2ccccc2Br)cn1,i,i,i,i,28µM
CCCc1cc(C(=O)Nc2ccc(C(=O)c3ccc(F)cc3)cc2)n(C)n1,35.5µM,?,i,i,nt
CC(C)N1CCN(S(=O)(=O)c2ccc3ccccc3c2)CC1,i,i,i,i,0.794µM
CC(C)(C)c1ccc(C(=O)NC2CCN(Cc3ccccc3)CC2)cc1,i,i,35µM,i,?
N#Cc1cc2c(=O)n3ccccc3nc2n(CCCN2CCOCC2)c1=O,i,i,i,35µM,?
CCOc1ccc(NC(=S)NCCCc2ccccc2)cc1,i,i,i,i[15.4 µM],?
CCCCc1c(-c2ccccc2OC)ncn1Cc1ccccc1C,nt,nt,nt,nt,28µM
Cn1c(-c2ccc(Br)cc2)cnc1NCc1ccc(C#N)cc1,i,i,i,i,2.5µM
Cc1cc(C)cc(C(=O)NC(=S)Nc2ccc(-c3cc4ccccc4oc3=O)cc2)c1,i,nt,i,i,10µM
O=C(N/C=C/c1ccco1)NCc1ccccc1,i,?,i,i[15.4 µM],?
CC(=O)OCCCCCCCCCCC[N+]1(C)CCCCC1,i,i,i,i,?
COc1ccc(C(=O)NCC(=O)OCC(=O)NC(=O)c2ccc(C(C)(C)C)cc2)cc1OC,50.1µM,i,i,i,i
CSc1ccc(/C=C(/C#N)C(=O)NC(C)C)cc1,nt,nt,nt,nt,i
COc1ccc(N=N/C(=C\O)C(=O)c2cccs2)cc1,?,i,i,i,35µM
CN1/C(=C\C(=O)COc2ccc3c(c2)OCO3)C(C)(C)c2ccccc21,39.8µM,i,?,i,i
COc1ccc([C@H]2CC(=O)C=C(c3cccc(Cl)c3O)C2)cc1OC,i,i,?,nt,22µM
CCCOc1cc2cc(C(=O)c3ccccc3O)cnc2cc1OCCC,nt,nt,nt,nt,i
CCOC(=O)c1cc2c(=O)n3cccc(C)c3nc2n(Cc2ccco2)c1=NC(=O)c1cccnc1,i,?,i,?,i
O=C(O)c1ccc(CN2C(=O)c3cccc4c([N+](=O)[O-])ccc(c34)C2=O)cc1,i,i,i,i[15.4 µM],nt
Cc1ccc2[nH]cc(C(C(=O)O)N3CCN(c4nsc5ccccc45)CC3)c2c1 (stereo not given),nt,nt,nt,nt,i
C[C@]12C=CC(=O)C=C1CC[C@@H]1C2=CC[C@]2(C)[C@@H](C(=O)CN3CCN(c4cc(N5CCCC5)nc(N5CCCC5)n4)CC3)CC[C@@H]12,i,?,14.6µM,nt,i
CCCn1c(N)c(C(=O)COC(=O)c2c(C)noc2C)c(=O)n(C)c1=O,i,i,i,5.01µM,i
Cc1cc(C(=O)OCCN2C(=O)c3ccccc3C2=O)c2ccccc2n1,i,15.8µM,i,i,i
SMILES,gsp antag,FUS suppressor,Mito fusion yeast,gsp agonist,ALOX12 inh
CCC(=O)Nc1nc2c(C)cc(NC(=O)Nc3ccccc3OC)cc2s1,nt,nt,nt,nt,i
O=C(CN1CCN(c2ccccc2)CC1)Nc1nc(-c2ccc(Cl)cc2)cs1,nt,nt,nt,nt,i
N#CC1=C2SCN(Cc3ccco3)CN2C(=O)CC1c1ccc(Cl)cc1 (stereo not given),i,20µM,i,i,?
COc1cccc(-c2nc(-c3nc4ccccc4s3)cs2)c1OC,nt,nt,nt,nt,5µM
Cc1nc2c(ccc3nc(NC(=O)c4ccc5c(c4)OCCO5)sc32)s1,i,i,i,i,i
COCCCn1c(=O)/c(=C\c2cccc(OC)c2OC)s/c1=C(/C#N)C(=O)Nc1ccc(C(=O)O)cc1,14.1µM,i,i,i,i
CC1C(c2ccc(F)cc2)=[N+]([O-])C(C)(c2cccc([N+](=O)[O-])c2)N1O (stereo not given),nt,nt,nt,nt,i
COc1cccc(CNC(=O)COc2ncnc3ccccc23)c1,nt,nt,nt,nt,i
CN(Cc1ccccc1)C(=O)C[C@@H]1O[C@H](CNC(=O)Nc2cccc(F)c2)[C@@H](O)[C@H]1O,nt,nt,nt,nt,i
O=C(Nc1ccc(OC(F)F)cc1)c1cc2ccccc2[nH]1,nt,nt,nt,nt,i
COc1cccc(-c2cc(C3CCN(C(=O)Nc4cc(C)cc(C)c4)CC3)[nH]n2)c1,nt,nt,nt,nt,i
OC(CN1CCN(c2ccc(F)cc2)CC1)c1ccc(Cl)cc1 (stereo not given),i,i,i,i,?
CC(C)(C)C1CCc2c(sc(NC(=O)C3CC=CCC3C(=O)O)c2C#N)C1 (stereo not given),40µM,i,i,i,i
